High-throughput results (PubChem BioAssay)
LmPK inhibitor = qHTS Assay for Inhibitors of Leishmania Mexicana Pyruvate Kinase (LmPK) | Potency, µM (series often up to 57.5 µM), inactives show top-dose activity change, negative = inhibition, usual class: inhibitors | purified LmPK, Kinase-Glo ATP luminescence, 1 h | Q27686 | 290,000 tested, 0.37% active; further: potency means the concentration at half of the fitted maximal effect; on the % scale 0 is the no-effect control and ±100 the full control effect
Target sequence (Q27686 whole entry, looked up): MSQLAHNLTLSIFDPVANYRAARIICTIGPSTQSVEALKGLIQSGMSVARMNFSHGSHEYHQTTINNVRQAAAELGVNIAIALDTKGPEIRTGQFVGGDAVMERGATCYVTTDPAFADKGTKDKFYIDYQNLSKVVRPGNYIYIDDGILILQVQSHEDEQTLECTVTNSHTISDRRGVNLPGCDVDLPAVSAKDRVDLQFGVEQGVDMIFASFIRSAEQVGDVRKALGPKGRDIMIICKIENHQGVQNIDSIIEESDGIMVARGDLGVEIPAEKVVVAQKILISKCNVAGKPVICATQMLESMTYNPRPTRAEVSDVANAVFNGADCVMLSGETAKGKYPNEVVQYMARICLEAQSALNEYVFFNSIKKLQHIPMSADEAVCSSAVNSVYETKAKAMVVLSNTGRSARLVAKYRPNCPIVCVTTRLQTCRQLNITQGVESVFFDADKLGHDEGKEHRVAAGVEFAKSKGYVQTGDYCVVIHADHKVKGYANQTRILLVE
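In 50 mM imidazole pH 7.2 with 7 mM MgCl2, LmPK (0.1 nM) turned over PEP (0.5 mM) and ADP (0.1 mM) for 1 h at room temperature. Luciferase read-out of ATP.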
FBPA Giardia inh = qHTS Assay for Inhibitors of Fructose-1,6-bisphosphate Aldolase from Giardia Lamblia. purified Giardia FBPA. Potency, µM (series often up to 59.6 µM), inactives show at the highest dose activity, negative = inhibition, hits mostly inhibitors. 290,000 tested, 0.71% active. AID 2451, 2010; further: potency means the concentration at half of the fitted maximal effect; on the % scale 0 is the no-effect control and ±100 the full control effect; nearly all actives have a fitted effect of over 55% in size
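40 nM FBPA preincubated 10 min at RT with compound (up to 57.5 uM final), then substrate plus GAPDH/TPI/NAD/arsenate coupling and diaphorase/resazurin added. Fluorescence read after 20 min at RT, 525/598 nm.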
NS1 inh = qHTS Assay for Inhibitors of Influenza NS1 Protein Function | Potency, µM (doses to about 46.1 µM), inactives show top-dose activity, positive = more growth | 270,000 tested, 0.4% active; calls by dose curve; further: potency means the concentration at half of the fitted maximal effect; actives are rising curves; nearly all actives have a fitted effect of over 50% in size
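Read-out: OD600 growth recovery of NS1-expressing budding yeast. Cells grown overnight at 30C in -URA glucose medium, washed, resuspended and diluted 1:100 in 2% galactose assay medium, pH 6.0. Same strain lacking NS1 served as positive control.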
Shiga toxin inh = A qHTS for Small Molecule Inhibitors of Shiga Toxin; 290,000 tested, 9.2% active; inhibition, % at 38.7 µM; Vero cells, Shiga toxin protein synthesis inhibition reporter; in the data active means inhibition mostly above about 28%, no sharp cut-off; inactive means mostly below about 43%; further: 0% is about no effect
CHX counter = Cycloheximide Counterscreen for Small Molecule Inhibitors of Shiga Toxin. cell reporter, cycloheximide protein synthesis inhibition counterscreen. 300,000 tested, 12% active. max response, %; in the data active means max response mostly above about 13%, no sharp cut-off; inactive means mostly below about 14%; further: read at 38.3 µM for the half of the compounds with a filed dose; 0% is about no effect
* = called active by the depositor; ? = inconclusive; · = not tested or not shown; [ ] = another dose, or the depositor's remark. Sampled rows, rich in hits. Any-hit rate of the full collection: about 14%. Unless noted, the call rests on the fitted dose curve; in most records, active means well fitted curve in the direction sought with a large enough effect; inconclusive means small, poorly fitted or top-dose-only effect, or another doubt; inactive means no such curve, though single readings can be large; an effect the other way counts as inactive or inconclusive.

SMILES | LmPK inhibitor | FBPA Giardia inh | NS1 inh | Shiga toxin inh | CHX counter
COc1ccc(C/C(C)=N/NC(=S)Nc2ccccc2F)cc1 | 1% | ? | ? | 91* | 54*
Cc1nc(-c2ccc(Cl)cc2)sc1C1(C)CC(c2cccnc2)=NO1 (centres undefined) | 1% | -24% | -21% | 80* | 112*
Cc1ccc(N2CN=C(c3ccccc3)NC2=S)cc1 | 2% | -5% | -4% | 98* | 63*
Cc1ccc(-c2nnc(CSc3nncn3N)o2)cc1 | 4% | 4% | 3% | 35 | 19*
Cc1ccc(N2C(=O)C(CN(C)C)C2c2ccccc2)cc1 (centres undefined) | -5% | 0% | 6% | -7 | -4
CSc1ccccc1C(=O)Nc1nc2ccccc2c(=O)[nH]1 | -16% | -9% | -35% | 80* | 32*
O=C(Oc1ccc(C(=S)N2CCOCC2)cc1)c1cccc(Cl)c1 | -3% | 7% | -33% | 6 | -1
COc1cccc(Nc2ncnc3sccc23)c1 | -1% | 4% | -17% | 130* | 23*
CCOc1ccccc1NC(=O)COc1ccc2c(c1)OCO2 | 12% | 3% | -33% | 59* | 22
O=C(Cn1cc(C(=O)c2ccco2)c2ccccc21)NC1CCCC1 | 2% | 1% | -7% | 14 | 8
CCN1CCN(c2cc(C)c3cc(NC(=O)c4cncc(Br)c4)ccc3n2)CC1 | -3% | -5% | -9% | -22 | -7
CC(C)c1ccc(N=C2NN=C(c3cccs3)CS2)cc1 | -5% | -3% | 15% | 87* | 41*
Nc1ccc(C(=O)c2cccs2)cc1[N+](=O)[O-] | 3% | 5% | -5% | 71* | 28*
Cc1nc(-c2nc(-c3c(C(=O)NN)noc3C)cs2)cs1 | 8% | -22% | · | 66* | 28*
CCCOc1ccc(/C(O)=C2/C(=O)C(=O)N(CCCn3ccnc3)C2c2cccnc2)cc1 (centres undefined) | 1% | -3% | -46% | -5 | -3
CCC(CC)COC(=O)C1=C(C)NC(=O)NC1c1ccc(N(C)C)cc1 (centres undefined) | -3% | 2% | 10% | -9 | -2
COc1cccc(C(=O)O/N=C(\N)c2ccc([N+](=O)[O-])cc2)c1 | 4% | 0% | -18% | 76* | 33*
N#C/C(=C/c1ccc(N2CCOCC2)o1)c1nc2ccccc2[nH]1 | -18% | ? | 25% | 58* | 34*
CCOc1ccc(N2C(=O)c3ccccc3C2O)cc1 (centres undefined) | -3% | 4% | -17% | 64* | 45
CN(Cc1cccs1)C(=O)CCc1c[nH]c2ccccc12 | 7% | 0% | · | 60 | 16*
CCSc1ccccc1C(=O)Nc1nc2ccccc2c(=O)[nH]1 | -1% | -6% | -15% | 17 | 12
Cn1cccc1C(=O)NCCc1ccc(Cl)cc1 | -17% | · | -2% | 125* | 46*
O=C(CNC(=O)c1ccco1)OCC(=O)c1ccc(Br)cc1 | 0% | · | 4% | -9 | -7
O=C(Nc1ccccc1)c1ccc(NCC2CCCO2)c([N+](=O)[O-])c1 (centres undefined) | -1% | 2% | -5% | 100* | 68*
Cc1ccc([N+](=O)[O-])cc1NC(=O)CCc1ccccc1 | -1% | 3% | · | -13 | 11
SMILES | LmPK inhibitor | FBPA Giardia inh | NS1 inh | Shiga toxin inh | CHX counter
COC(=O)N/N=C/c1cn(CCCOc2ccccc2)c2ccccc12 | 5% | 11% | 10% | 72* | 40*
COc1cccc(NC(=O)c2sc3ncn(CC(=O)N4CCN(c5ccccn5)CC4)c(=O)c3c2C)c1 | 1% | · | -32% | 4 | -7
O=C(Oc1ccccc1)c1ccc(NC(=O)c2ccco2)cc1 | -10% | 0% | -7% | 100* | 53*
CC(C)C(=O)Nc1nnc(SCc2cccc(F)c2)s1 | -10% | 1% | · | 49* | 14*
CC(C)(C)c1ccc(S(=O)(=O)NCC(=O)N2CCN(Cc3ccccc3)CC2)cc1 | 1% | 11% | 15% | -16 | -2
CC(C)C[C@@H](CC(=O)N[C@H](CC(=O)N[C@@H]1CCNC[C@H]1C(=O)N[C@H](CC(=O)N[C@@H](CCC(=O)O)CC(=O)O)CC(C)C)C(C)C)NC(=O)[C@@H]1CCCC[C@H]1N | · | -21% | · | · | ·
c1ccc(-n2c(-c3ccncc3)nnc2-c2cccs2)cc1 | 2% | 5% | -2% | -7 | -1
COc1cc([N+](=O)[O-])ccc1NC(=O)NNC(=O)CCc1ccccc1 | -1% | 1% | -2% | -2 | -1
CN1CCN(c2ncc3ncc(=O)n(-c4ccccc4)c3n2)CC1 | · | 6% | · | · | ·
O=C(N/N=C/c1cccnc1)c1sc2ccccc2c1Cl | 0% | -2% | -37% | 17 | 21*
COc1cccc(C2=NN(C(=O)c3ccco3)C(c3ccco3)C2)c1 (centres undefined) | 1% | · | -22% | 72* | 29*
